Screening data: PubChem BioAssay, National Center for Advancing Translational Sciences (NCATS)
LmPK inhibitor = qHTS Assay for Inhibitors of Leishmania Mexicana Pyruvate Kinase (LmPK); Q27686; purified LmPK, Kinase-Glo ATP luminescence, 1 h; Potency, µM (series often up to 57.5 µM), for the others: top-dose activity change, negative = inhibition, hits mostly inhibitors; 290,000 tested, 0.37% active; note: potency is the fitted concentration of half-maximal effect; % is set by controls: 0 for no effect and ±100 for the full control effect
Target sequence (Q27686 whole entry, looked up): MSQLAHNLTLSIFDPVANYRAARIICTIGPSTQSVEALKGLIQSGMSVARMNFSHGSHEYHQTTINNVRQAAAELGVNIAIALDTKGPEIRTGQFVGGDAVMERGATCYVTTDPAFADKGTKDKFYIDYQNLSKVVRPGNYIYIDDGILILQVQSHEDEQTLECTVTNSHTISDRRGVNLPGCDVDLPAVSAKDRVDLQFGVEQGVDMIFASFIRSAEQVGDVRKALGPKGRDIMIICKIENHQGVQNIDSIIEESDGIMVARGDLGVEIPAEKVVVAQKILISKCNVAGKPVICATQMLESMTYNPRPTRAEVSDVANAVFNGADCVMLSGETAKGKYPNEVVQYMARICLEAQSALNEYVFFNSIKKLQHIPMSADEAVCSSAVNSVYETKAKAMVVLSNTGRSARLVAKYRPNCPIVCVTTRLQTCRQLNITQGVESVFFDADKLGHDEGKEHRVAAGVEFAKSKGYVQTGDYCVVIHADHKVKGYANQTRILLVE
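0.1 nM LmPK, 0.5 mM PEP, 0.1 mM ADP; 50 mM imidazole pH 7.2, 7 mM MgCl2, 50 mM KCl; 1 h RT. Kinase-Glo luminescence readout, normalized to no-enzyme (full inhibition) and uninhibited wells.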
CHX counter = Cycloheximide Counterscreen for Small Molecule Inhibitors of Shiga Toxin | cell reporter, cycloheximide protein synthesis inhibition counterscreen | max response, % | 300,000 tested, 12% active; in the data active = max response mostly above about 13%, no sharp cut-off; inactive = mostly below about 14%; note: read at 38.3 µM for the half of the compounds with a filed dose; 0% is about no effect
RE007 growth inh = qHTS Assay for Inhibitors of the HIV-1 protein Vpr | S. pombe RE007 Vpr strain, BacTiter-Glo ATP luminescence, 24 h | Potency, µM (doses to about 92.2 µM), inactives show at the highest dose activity change, negative = less growth, usual class: inhibitors | 360,000 tested, 0.21% active; active = well fitted falling curve with a large enough effect; inconclusive = small, poorly fitted or top-dose-only effect; inactive = no such curve, though single readings can be large or run the other way; note: potency is the fitted concentration of half-maximal effect; % is set by controls: 0 for no effect and ±100 for the full control effect; nearly all actives have a fitted effect of over 50% in size
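Fission yeast RE007 carrying one integrated HIV-1 vpr copy, seeded at OD 0.01 in PMG+AL medium with 23 nL pinned compound. Grown 24 h at 30 degrees; viability read by BacTiter-Glo luminescence after 5 min.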
Shiga toxin inh = A qHTS for Small Molecule Inhibitors of Shiga Toxin; 290,000 tested, 9.2% active; Vero cells, Shiga toxin protein synthesis inhibition reporter; inhibition, % at 38.7 µM; in the data active = inhibition mostly above about 28%, no sharp cut-off; inactive = mostly below about 43%; note: 0% is about no effect
Tb PYK inh = qHTS of Trypanosoma Brucei Inhibitors. pyruvate kinase (Trypanosoma brucei), Q57TT1. Potency, µM (top dose mostly 76.8 µM), without a hit: top-dose activity, negative = inhibition, hits mostly inhibitors. TbPYK enzyme, Kinase-Glo Plus ATP luminescence, 45 min. 410,000 tested, 0.12% active; note: potency is the fitted concentration of half-maximal effect; % is set by controls: 0 for no effect and ±100 for the full control effect; nearly all actives have a fitted effect of over 50% in size
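In this concentration-response screen, enzyme-free wells defined baseline while DMSO plates tracked drift. Each reaction combined TbPYK, substrate, compound and 130 uM ADP for 45 min at room temperature. Kinase-Glo Plus luminescence gave the signal.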
FBPA Giardia inh = qHTS Assay for Inhibitors of Fructose-1,6-bisphosphate Aldolase from Giardia Lamblia | A8B2U2 | purified Giardia FBPA | Potency, µM (highest dose often 59.6 µM), for inactives: top-dose activity, negative = inhibition, hits mostly inhibitors | 290,000 tested, 0.71% active | AID 2451, 2010; note: potency is the fitted concentration of half-maximal effect; % is set by controls: 0 for no effect and ±100 for the full control effect; nearly all actives have a fitted effect of over 55% in size
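40 nM FBPA preincubated 10 min at RT with compound (up to 57.5 uM final), then substrate plus GAPDH/TPI/NAD/arsenate coupling and diaphorase/resazurin added. Fluorescence read after 20 min at RT, 525/598 nm.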
Active calls of the source: *; ? = inconclusive; nt = no result given; + = active, no number; [ ] = another dose, or the depositor's remark. The full list was thinned out, with hits kept by preference. Unless noted, calls come from the whole dose curve; as a rule, active = well fitted curve in the direction sought with a large enough effect; inconclusive = small, poorly fitted or top-dose-only effect, or another doubt; inactive = no such curve, though single readings can be large; an effect the other way counts as inactive or inconclusive.

SMILES	LmPK inhibitor	CHX counter	RE007 growth inh	Shiga toxin inh	Tb PYK inh	FBPA Giardia inh
C/C=C1/C2C=C(C)CC1(N)c1ccc(=O)[nH]c1C2 (stereo not given)	nt	4	nt	-3	nt	4%
CCCc1nn2c(=O)cc(COC(=O)c3ccc4c(c3)OCO4)nc2s1	nt	nt	nt	nt	-2%	nt
Cc1ccnc(SCc2ccc([N+](=O)[O-])cc2)n1	6%	17*	-11%	46	2%	-3%
O=C(Nc1ccc(/C=C/c2nc3ccccc3o2)cc1)c1c(F)cccc1F	4%	28*	-4%	+	-9%	-7%
O=C(/C=C/c1ccco1)NC(=S)Nc1nc(-c2ccc3ccccc3c2)cs1	-6%	-1	-5%	-8	-3%	-1%
CC(C)c1ccc(NC(=S)N2CCN(Cc3ccccc3)CC2)cc1	3%	12*	14%	36	1%	12%
O=C1CC(c2nc3ccccc3[nH]2)CN1c1ccccc1 (stereo not given)	-1%	8	7%	7	3%	0%
CC1(C)C=Cc2cc3ccc(=O)oc3cc2O1	?	53*	13%	62*	-11%	8%
CC(C)Cc1cc(C(=O)Nc2cccnc2)no1	-10%	35*	-8%	111*	-3%	0%
COc1ccc(NC(=O)N2CCc3ccccc3C2)cc1OC	0%	9	1%	9	-6%	3%
CCCn1c(=N)c(C(=O)NC2CCCCC2)cc2c(=O)n3cc(C)ccc3nc21	nt	nt	nt	nt	1%	nt
CN(C)S(=O)(=O)c1ccc(NC(=O)c2ccccn2)cc1	-22%	34*	3%	112*	5%	-1%
CC1CN(C(=O)Nc2ccc(C(=O)NCc3cccc(F)c3)cc2)c2ccccc2S1 (stereo not given)	nt	nt	nt	nt	7%	nt
Cn1nnc2cc(C(=O)Nc3ccc(Cl)cc3)ccc21	-1%	13	6%	36	10%	-6%
CN1/C(=C\C=C2C(=O)NC(=S)NC2=O)C(C)(C)c2ccccc21	-15%	-1	7%	-13	-9%	-4%
Cc1ccc(CSCCC(=O)NCCC2=CCCCC2)cc1	3%	23*	-18%	21	-17%	5%
NC1=C(Cl)C(=O)c2ccccc2C1=O	nt	nt	25µM*	nt	-31%	nt
CC1(C)Cc2c(sc(NC(=O)c3ccccc3)c2C(=O)O)CO1	-6%	61*	-8%	114*	-25%	?
COc1ccccc1C1=NNC(=NCc2ccccc2)SC1	-4%	31*	24%	33*	-26%	-7%
C=C(C)CCC1(C)NC(=O)N(c2ccccc2)N1 (stereo not given)	2%	2	67%	28	0%	0%
COc1ccc(NC(=S)Nc2cc(C)[nH]n2)cc1Cl	-8%	45*	10%	90*	-3%	?
Cc1ccc(Cc2c(C)nn(-c3nc(C)c(C(=O)N4CCCCC4C)s3)c2C)cc1 (stereo not given)	nt	nt	nt	nt	-6%	nt
COC(=O)C/C=C\[C@@H](C)[C@@H](/C=N\OC[C@@H]1O[C@H](c2ccccc2)C=C[C@@H]1Oc1ccc(OC)cc1)NS(=O)(=O)c1ccc(C)cc1	nt	nt	nt	nt	nt	1%[12.9 µM]
CN(C)CCCN(C(=O)c1ccc([N+](=O)[O-])s1)c1nc2cc3c(cc2s1)OCCO3	0%	12*	-10%	20	-6%	-17%
Cc1ccc(NC(=O)CSc2nnc3scc(-c4ccccc4)n23)cc1	nt	nt	nt	nt	-1%	nt
SMILES	LmPK inhibitor	CHX counter	RE007 growth inh	Shiga toxin inh	Tb PYK inh	FBPA Giardia inh
Cc1cccc(C)c1OCc1cc(C(=O)N2CCN(c3ccc(F)cc3)CC2)no1	-4%	52*	-7%	109*	1%	nt
N=c1ccn2c(n1)OC1C(O)[C@@H](CO)O[C@H]12 (stereo not given in full)	nt	17	nt	16	nt	nt
Cc1ccc(OCC(=O)Nc2cccc3ccc(C)nc23)c(C)c1	nt	nt	nt	nt	-15%	nt
Cc1cc(Cl)ccc1OCCn1cncn1	-10%	-1	11%	-4	-4%	3%
O=C1CC(c2nc3ccccc3n2Cc2c(F)cccc2Cl)CN1c1cccc(C(F)(F)F)c1 (stereo not given)	nt	nt	nt	nt	7%	nt
Cc1nn(-c2ccccc2)c2c1cc1c(=O)[nH]c(=O)nc-1n2-c1cccc(C(F)(F)F)c1	nt	nt	nt	nt	-6%	nt
O=C(Nc1ccc(Nc2ccccc2)cc1)c1ccc(Br)cc1	-2%	-4	-2%	-7	-4%	4%
CN(c1ccc(Cl)cc1)S(=O)(=O)c1nnc(NC(=O)C2CCCCC2)s1	nt	nt	nt	nt	1%	nt
CCc1ccc(NC(=O)CSc2nc(C)cs2)cc1	nt	nt	11%	nt	7%	nt
CCCC(=O)N1CCN(c2nc3ccc(Br)cc3s2)CC1	-6%	44*	-16%	46*	-2%	nt
Cc1cccc(OCC(=O)OCc2cc(=O)n3nc(C4CCCCC4)sc3n2)c1	nt	nt	nt	nt	-17%	nt
Clc1ccc(C2=NNC(=NCc3ccccc3)SC2)cc1	0%	20	-3%	74*	-13%	-1%
Nn1c(SCc2ccccc2F)nnc1-c1ccncc1	-6%	32*	-7%	80*	-2%	-3%
COc1ccccc1CNC(=O)Nc1cccs1	6%	19*	36%	63	?	6%
COc1ccccc1Nc1nc(-c2cccc([N+](=O)[O-])c2)cs1	2%	47*	-8%	59	1%	-15%
COc1cc(C2C(C(C)=O)=C(O)C(=O)N2CCN2CCOCC2)ccc1O (stereo not given)	-14%	-3	4%	-4	0%	-16%
C=CCOC(=O)/C(=C\c1cccc2ccccc12)NC(=O)c1ccccc1	1%	36*	-25%	22	1%	-1%
COC(=O)C1=C[C@@H](C(=O)OC)C2C3=C(C(=O)[C@@]2(C)NC(=O)c2ccccc2)[C@H](c2ccccc2)n2c(=O)n(-c4ccccc4)c(=O)n2[C@@H]3C1 (stereo not given in full)	nt	-4	nt	2	nt	-3%
